Test systems include HCT-15 colon; HT29 colon; SNB-75 CNS; SNB-19 CNS; U251 CNS; PC-3 prostate; SK-MEL-5 melanoma; UACC-62 melanoma; LOX IMVI melanoma; SK-MEL-28 melanoma.
Holding throughout (assay): NCI-60 one-dose screen, 48 h (100 = growth as untreated, 0 = no growth, -100 = all killed)
Common to all, as to details: 10 µM unless noted

This is part of a sample that, as a whole, favours compounds with a hit. Of some 83,000 tested, about 20% had one in any assay.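 Each cell line was grown in a 96-well plate and treated with one concentration of compound for 48 hours. Values below 10 were considered active.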 Unmarked numbers belong to inactive results. Calls of active or inactive are those of the source.

Regarding `COc1cc(/C=C/C(=O)CC(=O)/C=C/c2ccc(OC(=O)CCNC34CC5CC(CC(C5)C3)C4)c(OC)c2)ccc1OC(=O)CCNC12CC3CC(CC(C3)C1)C2`, the growth with HCT-15 colon was 46.9%; in the assay on HT29 colon, -70.6% (active); in the assay with SNB-75 CNS, 7.02% (active); in the assay on SNB-19 CNS, 29.6%; in the assay with U251 CNS, 22.2%; in the assay with PC-3 prostate, 21%. Besides, the growth is 25.3% in the assay on SK-MEL-5 melanoma, 43.2% in the assay on UACC-62 melanoma, 0.619% (active) in the assay with LOX IMVI melanoma and 33.6% with SK-MEL-28 melanoma.
For `O=C(/C=C(\Nc1ccccc1)c1ccccc1)c1cn(-c2ccc([N+](=O)[O-])cc2)nn1`, the growth in the assay with HCT-15 colon was 84.7%; with HT29 colon it was 96.9%; in the assay on SNB-75 CNS it was 91.8%; with SNB-19 CNS, 97.6%; in the assay on U251 CNS, 87.5%; in the assay on PC-3 prostate, 80.1%. The growth is 97.1% in the assay with SK-MEL-5 melanoma, 84.9% in the assay on UACC-62 melanoma, 88.5% in the assay with LOX IMVI melanoma and 83.7% with SK-MEL-28 melanoma.
With `c1ccc2nc(Cn3c[n+](Cc4ccc5ccccc5n4)c4ccccc43)ccc2c1`, the growth in the assay on HCT-15 colon is 98.7%; in the assay on HT29 colon it was 15.5%; in the assay on SNB-75 CNS, 41.4%; in the assay on SNB-19 CNS, 30.5%; with U251 CNS, 34%; in the assay on PC-3 prostate it was 14.6%. Also, the growth in the assay on SK-MEL-5 melanoma was -83.9% (active); in the assay with UACC-62 melanoma, -16.4% (active); with LOX IMVI melanoma, 25.8%; in the assay on SK-MEL-28 melanoma, 39.4%.
On to `Cc1nn(-c2ccccc2)cc1/C=C1\SC(N2CCCCC2)=NC1=O`, for which the growth is 22% in the assay with HCT-15 colon; 55.4% in the assay with HT29 colon; 102% with SNB-75 CNS; 82.5% in the assay with SNB-19 CNS; 79.4% with U251 CNS; 71% with PC-3 prostate. Also, the growth with SK-MEL-5 melanoma was 68.8%; with UACC-62 melanoma it was 78.4%; in the assay on LOX IMVI melanoma, 68.1%; in the assay on SK-MEL-28 melanoma, 108%.
For the compound `CN(C)CCCN=c1cc2c(=O)n(CCCN(C)C)c(=O)c3c(NCCCN(C)C)cc4c(O)n(CCCN(C)C)c(=O)c1c4c3-2`, the growth in the assay on HCT-15 colon is 13.7%; with HT29 colon, -42.2% (active); in the assay with SNB-75 CNS, -66.9% (active); with SNB-19 CNS, 10.7%; in the assay on U251 CNS, 3.63% (active); with PC-3 prostate, 12.1%. Further, the growth was -82.4% (active) with SK-MEL-5 melanoma, -49.3% (active) with UACC-62 melanoma, -42.3% (active) in the assay on LOX IMVI melanoma and -48.6% (active) in the assay on SK-MEL-28 melanoma.
With `COc1cnc2c(c1)C(=O)c1c-2n(CCCNC(C)C)c(=O)c2cc(F)ccc12`, the growth with HCT-15 colon was -5.08% (active); with HT29 colon, 0.147% (active); in the assay on SNB-75 CNS it was -22.5% (active); in the assay on SNB-19 CNS, 11%; with U251 CNS it was -32.8% (active); in the assay with PC-3 prostate, -5.02% (active). The growth with SK-MEL-5 melanoma was -98.5% (active); in the assay with UACC-62 melanoma, -44.2% (active); in the assay with LOX IMVI melanoma, -68% (active); in the assay with SK-MEL-28 melanoma it was -11.1% (active).
For `C[C@]12CCC(=O)C=C1CCC1C2[C@@H](O)C[C@@]2(C)C1CC[C@]2(O)C(=O)COC(=O)CCC(=O)O` (stereo not given in full), the growth in the assay on HCT-15 colon is 112%; with HT29 colon, 107%; in the assay on SNB-75 CNS it was 123%; with SNB-19 CNS it was 104%; in the assay on U251 CNS, 105%; with PC-3 prostate it was 93.2%. In addition, the growth in the assay on SK-MEL-5 melanoma is 98.6%; in the assay with UACC-62 melanoma, 106%; with LOX IMVI melanoma, 98.5%; in the assay with SK-MEL-28 melanoma, 108%.
In the case of `CN(C)c1ccc(-c2nc3ncc(Br)cc3o2)cc1`, the growth in the assay with HCT-15 colon was 115%; with HT29 colon it was 110%; in the assay on SNB-75 CNS, 103%; in the assay on SNB-19 CNS, 91%; with U251 CNS it was 100%; in the assay with PC-3 prostate, 83.3%. In addition, the growth in the assay with SK-MEL-5 melanoma was 99.8%; with UACC-62 melanoma, 87.3%; in the assay on LOX IMVI melanoma, 98.4%; in the assay on SK-MEL-28 melanoma it was 120%.
As to `O=C(C(=O)N1CCOCC1)c1cn(CCCn2cc(C(=O)C(=O)N3CCOCC3)c3ccccc32)c2ccccc12`, the growth was 104% with HCT-15 colon; 99.7% in the assay with HT29 colon; 94.7% in the assay on SNB-75 CNS; 93.9% in the assay on SNB-19 CNS; 102% in the assay on U251 CNS; 89.9% in the assay on PC-3 prostate. Moreover, the growth in the assay with SK-MEL-5 melanoma is 100%; in the assay on UACC-62 melanoma it was 93.5%; with LOX IMVI melanoma, 104%; in the assay on SK-MEL-28 melanoma, 110%.
For `Cc1sc2nc(NCCc3cccs3)[nH]c(=O)c2c1C`, the growth in the assay with HCT-15 colon was 59.6%; in the assay on HT29 colon it was 85.1%; in the assay on SNB-75 CNS it was 90.1%; in the assay on SNB-19 CNS, 90.2%; in the assay on U251 CNS, 75.8%; in the assay on PC-3 prostate it was 71.9%. Also, the growth was 90.8% in the assay on SK-MEL-5 melanoma, 63.1% in the assay with UACC-62 melanoma, 88.7% in the assay on LOX IMVI melanoma and 100% in the assay with SK-MEL-28 melanoma.
For `CCOC(=O)/C=C1/SC(=Nc2ccc(C#N)cc2)N(Cc2ccco2)C1=O`, the growth in the assay on HCT-15 colon was -4.1% (active); with HT29 colon it was 35%; in the assay with SNB-75 CNS, 83.3%; in the assay with SNB-19 CNS, 67.1%; with U251 CNS, 59.8%; with PC-3 prostate, 20.2%. In addition, the growth is 62.5% in the assay with SK-MEL-5 melanoma, 35.5% in the assay on UACC-62 melanoma, -73.2% (active) in the assay on LOX IMVI melanoma and 38.5% in the assay on SK-MEL-28 melanoma.
In the case of `C[C@H](C(=O)N[C@@H](Cc1ccc(-c2ccccc2)cc1)C(=O)NC1CC(C)(C)NC(C)(C)C1)c1ccc(-c2ccccc2)c(F)c1`, the growth in the assay on HCT-15 colon is -75% (active); with HT29 colon, -61.2% (active); in the assay on SNB-75 CNS, 13.3%; in the assay with SNB-19 CNS, -6.87% (active); in the assay with U251 CNS it was -71% (active); in the assay on PC-3 prostate it was -65.5% (active). Moreover, the growth in the assay on SK-MEL-5 melanoma was -93.1% (active); with UACC-62 melanoma, -43.9% (active); in the assay with LOX IMVI melanoma it was -85.3% (active); with SK-MEL-28 melanoma, -77.7% (active).
For `COc1cccc(/C=N/Nc2nc3ccccc3s2)c1OC`, the growth in the assay on HCT-15 colon was 43.1%; in the assay on HT29 colon, 61.1%; in the assay on SNB-75 CNS it was 86.5%; in the assay with SNB-19 CNS, 83.9%; with U251 CNS, 49.1%; with PC-3 prostate it was 46.3%. In addition, the growth is 52.6% in the assay on SK-MEL-5 melanoma, 66.7% in the assay on UACC-62 melanoma, 47.6% in the assay on LOX IMVI melanoma and 97.8% with SK-MEL-28 melanoma.
For `Nc1ncnc2c1CN(Cc1ccccc1)CC2`, the growth in the assay on HCT-15 colon was 107%; in the assay on HT29 colon, 104%; in the assay on SNB-75 CNS, 89%; in the assay on SNB-19 CNS, 104%; with U251 CNS, 101%; in the assay on PC-3 prostate, 93.9%. The growth in the assay with SK-MEL-5 melanoma was 109%; in the assay on UACC-62 melanoma, 107%; in the assay with LOX IMVI melanoma, 91.4%; with SK-MEL-28 melanoma it was 109%.

The values are drawn from PubChem BioAssay (NCI).
